Data taken from the supplement of paper PMC10338343.
± gives the standard deviation.

How the values were obtained:
[1] = tested on: MILI (PIWIL2) piRISC loaded with piRNA #1 (26 nt); test: pre-steady-state target cleavage rate (min^-1); guide: piRNA #1 5'p-UGAGGUAGUAGGUUGUAUAGUAUCCA; higher = faster piRNA-guided slicing of the target; conditions: auxiliary factor: 500 nM mouse GTSF1
Procedure, shortened: (§1)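 Sequencing of uncleaved targets, normalised to depth and to weakly complementary targets, was the readout of this Cleave-'n-Seq assay. A transcribed, DNA-blocked target RNA library (0.1 nM) was mixed with 1 nM active affinity-purified piRISC carrying one synthetic guide, with or without 500 nM GTSF1 partner protein, in HEPES–potassium acetate buffer at 33 °C for 0–8 or 0–960 min. Three trials were pooled, k3 was capped at 0.0001 min^-1, and a burst-and-steady-state fit gave the pre-steady-state cleavage rate.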

[2] = tested on: EfPiwi piRISC loaded with piRNA #1 (26 nt); test: pre-steady-state target cleavage rate (min^-1); auxiliary factor: 500 nM Ephydatia muelleri Gtsf1; guide: piRNA #1 5'p-UGAGGUAGUAGGUUGUAUAGUAUCCA; MIWI and MILI are mouse PIWI proteins and EfPiwi is from a freshwater sponge; tags in brackets are library labels; higher = faster piRNA-guided slicing of the target
Procedure, shortened: as §1

Sequence	pre-steady-state target cleavage rate [1]	pre-steady-state target cleavage rate [2]
GGAGAGGAUACUAUACAUCCUACAACCUCA	0.125 ± 0.024	0.00339 ± 0.0022
GGAGACCUAACGAUACAACCUACUACCUCA	0.257 ± 0.053	0.0136 ± 0.0071
GGAGAGGAAACUAUACAACCUACUACCACA	0.155 ± 0.03	0.00262 ± 0.0018
GGAGAGGAUAGUAUACAACCUACUAGCUCA	0.00705 ± 0.0035	0.00348 ± 0.0023
GGAGACCAAACUAUACAACCUACUACCUGA	0.133 ± 0.045	0.00429 ± 0.0028
GGAGACGAUACUAUACAACCUACUUCCUCA	0.0885 ± 0.024	0.00431 ± 0.0018
GGAGUGGAUACAUAUACAACCUACUACCUCA	0.114 ± 0.011	0.0717 ± 0.027
GGAGACGAUACUAUUCUACCUACUACCUCA	0.173 ± 0.012	0.00416 ± 0.0035
GGAGAGGGUACUAUACAACCUACUACCUCA	0.145 ± 0.013	0.0162 ± 0.0072
GGAGUGGAUACUAUACAAGCUACUACGUCA	0.0651 ± 0.013	0.00405 ± 0.0015
GGAGACCUUACUAUACAACAUACUACCUCA	0.0732 ± 0.0077	0.00974 ± 0.0063
GGAGACCUAACUAUACAACCUACUACAUCA	0.0477 ± 0.014	0.0146 ± 0.0083
GGAGACCUAUCUAGUACAACCUACUACCUCA	0.0316 ± 0.0066	0.00434 ± 0.0035
GGAGACGAUACUAACAACCUACUACCUCA	0.173 ± 0.012	0.00704 ± 0.0045
GGAGAGGUUACUAUACAACCUACUACCUCA	0.197 ± 0.014	0.0625 ± 0.025
GGAGUGGUUAGUAUACAACCUACUACCUCA	0.105 ± 0.011	0.00533 ± 0.0036
GGAGUGGAUACUAUACAACCAUCUACCUCA	0.00432 ± 0.0024	0.00525 ± 0.0023
GGAGACGAUACUAAACAACCUACUACGUCA	0.0907 ± 0.012	0.00304 ± 0.003
GGAGACCAUACUAUACAUCCUACUAGCUCA	0.152 ± 0.024	0.00265 ± 0.0024
GGAGAGGAUACUAUACAACCUACUACCUACA	0.133 ± 0.016	0.00995 ± 0.0044
GGAGACCUAUGUAUACAACCUAGUACCUCA	0.00921 ± 0.0021	0.00291 ± 0.0029
GGAGACCAUACUUUACAACCUACUUCCUCA	0.0695 ± 0.018	0.00404 ± 0.0039
GGAGACCAUACUAUACAAGGUACUACCUCA	0.0713 ± 0.0087	0.00335 ± 0.0029
GGAGACCUUACUAUACAACCUACUACCUACA	0.109 ± 0.017	0.00473 ± 0.0031
GGAGUGGAUACAAUACUACCUACUACCUCA	0.16 ± 0.013	0.00316 ± 0.0019
GGAGACGAUACUAUACAACCUACUAUCCUCA	0.193 ± 0.024	0.0049 ± 0.0014
GGAGACCAUACUAUACAACCUCCUACCUCA	0.0492 ± 0.0088	0.00434 ± 0.0015
GGAGUGGUUACUAUUCAACCUACUACCUCA	0.202 ± 0.012	0.00293 ± 0.0021

Sequence	pre-steady-state target cleavage rate [1]	pre-steady-state target cleavage rate [2]
GGAGAGGAUGACUAUACAACCUACUACCUCA	0.0775 ± 0.015	0.01 ± 0.006
GGAGAGGAUACUAUGACAACCUACUACCUCA	0.143 ± 0.013	0.102 ± 0.041
GGAGUGGAAACUAUACAACCUACUACGUCA	0.0633 ± 0.012	0.00326 ± 0.0026
GGAGACGAUACUAUACAACUACUACCUCA	0.0571 ± 0.0061	0.00742 ± 0.0033
GGAGACGAUACUUUACAACCUACUACGUCA	0.0766 ± 0.011	0.00279 ± 0.0019
GGAGACGAUACUAUUCAAGCUACUACCUCA	0.23 ± 0.015	0.00454 ± 0.002
GGAGAGGAUUCUAUACAAGCUACUACCUCA	0.15 ± 0.01	0.00384 ± 0.0028
GGAGACCAACUAUACAACCUACUACCUCA	0.224 ± 0.021	0.00596 ± 0.0037
GGAGAGGAUAUCUAUACAACCUACUACCUCA	0.0599 ± 0.0073	0.00594 ± 0.0046
GGAGUGGAUACUAUACAACGUUCUACCUCA	0.00599 ± 0.0017	0.00461 ± 0.0022
GGAGAGGAUACUACACAACCUACUACCUCA	0.193 ± 0.019	0.00871 ± 0.004
GGAGAGGAUACUUUUCAACCUACUACCUCA	0.145 ± 0.011	0.00409 ± 0.004
GGAGAGGAUAGUAUACAUCCUACUACCUCA	0.0609 ± 0.011	0.00316 ± 0.0022
GGAGACCUAUGAUAUGUUGCUACUACCUA	< 0.0001	< 0.0001
GGAGACCUUACAAUACAACGUACUACCUCA	0.0135 ± 0.0052	0.00409 ± 0.004
GGAGAGGAUACUAUACAAGCUACUACCACA	0.243 ± 0.019	0.00317 ± 0.0019
GGAGACGAUUCAAUACAACCUACUACCUCA	0.104 ± 0.012	0.0447 ± 0.018
GGAGACCUAACUAUACAACAUACUACCUCA	0.0407 ± 0.0099	0.00659 ± 0.0046
GGAGACCUAACUAUACAACCUACUUCCUGA	0.0081 ± 0.0069	0.00376 ± 0.0037
GGAGACGAUACUAUACAGCCUACUACCUCA	0.16 ± 0.015	0.0104 ± 0.0039
GGAGACCUAACUAUACAAGCUACUACCUCA	0.206 ± 0.02	0.00482 ± 0.0028
GGAGUGCAUACUAUACAACCUACUACGUCA	0.0632 ± 0.0079	0.00318 ± 0.0018
GGAGACCAUACUAUACAACCUAGAUCCUCA	0.0232 ± 0.0082	0.00423 ± 0.0039
GGAGACCUUACUAUACAACCUAGUACCUCA	0.0616 ± 0.011	0.00384 ± 0.0019
GGAGACCAUACUAUACUACCUACUACGUCA	0.104 ± 0.017	0.0039 ± 0.0028
GGAGAGGAUACUAUACAACCUACAUACCUCA	0.123 ± 0.012	0.00353 ± 0.0021
GGAGAGGAAACUAUACAAGCUACUACCUCA	0.179 ± 0.031	0.00403 ± 0.0014
